Results filed as inconclusive are left out. Calls of active or inactive are those of the source. Calls follow the shape of the dose curve; as a rule, active = well fitted inhibition curve with a large enough effect; inconclusive = small, poorly fitted or top-dose-only effect; inactive = flat fitted curve, though single readings scatter.
Experiments:
Test in all cases: qHTS profiling for inhibitors of Plasmodium falciparum proliferation (AID 504749); also: nearly all actives have a fitted effect of over 60% in size
Details in all cases: P. falciparum in erythrocytes, SYBR Green DNA, 72 h; series mostly up to 28.7 µM
[1] = system: CP238
How it was run: (§1)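 Fluorescence of SYBR Green-bound parasite DNA, read at 485/535 nm, served as the growth measure. Infected erythrocytes were cultured with compound 72 h; artemisinin (0.29 uM) and DMSO wells defined the normalization range.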

[2] = system: CP247
How it was run: as §1

[3] = system: CP250
How it was run: as §1

[4] = system: CP252
How it was run: as §1

[5] = system: CP256
How it was run: as §1

[6] = system: CP262
How it was run: as §1

[7] = system: CP265
How it was run: as §1

[8] = system: CP266
How it was run: as §1

[9] = system: CP268
How it was run: as §1

[10] = system: CP269
How it was run: as §1

[11] = system: CP291
How it was run: as §1

[12] = system: CP297
How it was run: as §1

[13] = system: CP305
How it was run: as §1

[14] = system: CP315
How it was run: as §1

[15] = system: CP325
How it was run: as §1

[16] = system: CP329
How it was run: as §1

[17] = system: CP335
How it was run: as §1

[18] = system: DFO2036
How it was run: as §1

[19] = system: CP260
How it was run: as §1

[20] = system: CP286
How it was run: as §1

Measured: Potency
Potency is read from the fitted curve at half-maximal effect.

CC(C)=CC1C(C(=O)OCc2cccc(Oc3ccccc3)c2)C1(C)C (configuration not stated)
inactive: [1] | [2] | [3] | [4] | [5] | [6] | [7] | [8] | [9] | [10] | [11] | [12] | [13] | [14] | [15] | [16] | [17] | [18]

Cc1ccc(-c2nc3ccc(C)cn3c2CC(=O)N(C)C)cc1
inactive: [1] | [2] | [3] | [4] | [19] | [6] | [7] | [8] | [9] | [10] | [20] | [11] | [13] | [14] | [15] | [16] | [17]

Fc1ccc(C(OCCN2CCN(CCCc3ccccc3)CC2)c2ccc(F)cc2)cc1
active: [1] 12.6 µM | [2] 10 µM | [4] 11.2 µM | [19] 10 µM | [10] 15.1 µM | [20] 11.2 µM | [11] 10.7 µM | [13] 10.7 µM | [15] 15.1 µM | [17] 9.53 µM | [18] 11.2 µM
inactive: [6]

CCN(CC)CCN1C(=O)CN=C(c2ccccc2F)c2cc(Cl)ccc21
inactive: [2] | [3] | [4] | [5] | [19] | [6] | [8] | [9] | [10] | [20] | [12] | [13] | [14] | [15] | [18]

CN1C(=S)CN=C(c2ccccc2)c2cc(Cl)ccc21
inactive: [1] | [3] | [4] | [5] | [19] | [6] | [7] | [8] | [9] | [10] | [20] | [11] | [12] | [13] | [14] | [15] | [16] | [17] | [18]

COc1ccccc1N1CCNCC1
inactive: [1] | [2] | [3] | [4] | [5] | [6] | [7] | [8] | [9] | [10] | [20] | [11] | [12] | [13] | [14] | [15] | [16] | [17] | [18]

Cc1cccc(C)c1NC1=NCCCS1
inactive: [2] | [3] | [8] | [14]

c1ccc2c(c1)Nc1ccccc1S2
active: [2] 10 µM | [3] 4.47 µM | [19] 10 µM | [17] 8.49 µM
inactive: [1] | [7] | [8]

N#CC(C#N)=Cc1ccc(O)c(O)c1
inactive: [1] | [2] | [4] | [19] | [6] | [7] | [8] | [9] | [10] | [20] | [11] | [13] | [14] | [15] | [16] | [18]

C[C@]12C/C(=C/O)C(=O)C[C@@H]1CC[C@@H]1[C@@H]2CC[C@@]2(C)[C@H]1CC[C@]2(C)O
inactive: [1] | [3] | [4] | [5] | [19] | [6] | [7] | [8] | [9] | [10] | [20] | [12] | [13] | [14] | [15] | [16] | [17] | [18]

O=[N+]([O-])c1cc([As](=O)(O)O)ccc1O
active: [3] 3.16 µM | [4] 3.16 µM | [19] 3.16 µM | [11] 5.1 µM | [17] 4.55 µM | [18] 3.55 µM

Oc1ccc(Cl)cc1Cc1ccccc1
inactive: [1] | [3] | [6] | [8] | [20] | [14] | [15] | [16]

CC(CCc1ccccc1)NC(C)C(O)c1ccc(O)cc1 (configuration not stated)
inactive: [3] | [4] | [5] | [6] | [8] | [14] | [18]

O=c1[nH]c2ccccc2n1C1CCN(CCCC(c2ccc(F)cc2)c2ccc(F)cc2)CC1
active: [19] 12.6 µM | [20] 11.2 µM | [17] 13.5 µM
inactive: [1] | [2] | [3] | [4] | [6] | [7] | [8] | [9] | [11] | [13] | [16] | [18]

c1ccc2c(c1)OCC(C1=NCCN1)O2 (configuration not stated)
inactive: [1] | [3] | [4] | [5] | [6] | [7] | [8] | [9] | [10] | [20] | [11] | [12] | [13] | [14] | [15] | [16] | [18]

c1ccc(C2CC2)c(OCC2=NCCN2)c1
inactive: [1] | [3] | [4] | [5] | [19] | [7] | [8] | [9] | [10] | [20] | [11] | [12] | [13] | [14] | [15] | [16] | [17] | [18]

CC(C)(C)NCC(O)c1cc(Cl)c(N)c(Cl)c1 (configuration not stated)
inactive: [2] | [3] | [5] | [8] | [9] | [20] | [14] | [15] | [16] | [18]

O=C(O)c1ccc2[nH]cc(CCCCN3CC=C(c4ccccc4)CC3)c2c1
inactive: [1] | [3] | [4] | [5] | [19] | [6] | [7] | [8] | [9] | [10] | [20] | [11] | [13] | [14] | [15] | [16] | [17] | [18]

COc1ccc(C(=O)c2c(C)n(CCN3CCOCC3)c3ccccc23)cc1
inactive: [1] | [2] | [4] | [5] | [19] | [6] | [7] | [9] | [10] | [20] | [11] | [12] | [13] | [14] | [15] | [16] | [17] | [18]

From PubChem BioAssay (NCATS)
